The values below come from PubChem BioAssay (Tox21).

A short description of assay [1]: qHTS assay for small molecule agonists of the p53 signaling pathway - cell viability (AID 651633; calls by dose curve; note: nearly all actives have a fitted effect of over 30% in size; note: potency is the fitted concentration of half-maximal effect). Put shortly:
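Viability counter-read: CellTiter-Glo luminescence (30 min, room temperature) in the same p53RE-bla plates. These plates had been exposed to compounds for 16 h at 37 C.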

A short description of assay [2]: qHTS assay for small molecules that induce genotoxicity in human embryonic kidney cells expressing luciferase-tagged ATAD5 - cell viability (AID 651634; calls by dose curve; note: nearly all actives have a fitted effect of over 25% in size; note: potency is the fitted concentration of half-maximal effect). Put shortly: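 Viability read: CellTiter-Fluor fluorescence, 30 min at 37C. Cells: HEK293T, luciferase-tagged ATAD5. Exposure: 15.5 hr, 37C, 5% CO2, compound or DMSO vehicle.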
Background: qHTS replaces the single test concentration by a dilution series.

Assay [3] in a line: qHTS assay to test for compound auto fluorescence at 590 nm (red) in HepG2 cells (AID 720674). Put shortly:
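Red autofluorescence (Ex/Em 540/590 nm, Rose Bengal sodium equivalents) was measured in HepG2 cells, 2,000 per well in MEM plus 10% FBS, plated overnight at 37 C. Readings were taken 1 hr after adding 23 nL compound or DMSO, at 37 C and 5% CO2.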

Assay [4] in a line: qHTS assay to test for compound auto fluorescence at 535 nm (green) in HepG2 cells (AID 720675).
A short description of assay [5]: qHTS assay to test for compound auto fluorescence at 460 nm (blue) in HEK293 cells (AID 720678). Put shortly: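 HEK293, 2,000 cells/well, 10% dialyzed FBS; attach 4-5 hr 37C; pin compound or DMSO; o/n 37C/5% CO2; fluorescence 405/460 nm; triamterene-equivalent units.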
A short description of assay [6]: qHTS assay to test for compound auto fluorescence at 590 nm (red) in HEK293 cells (AID 720679). Put shortly:
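Intensity at 540nm excitation and 590nm emission is reported as Rose Bengal sodium-equivalent autofluorescence. Measurements followed overnight exposure (37C, 5% CO2) of HEK293 cells, 2,000 per well, to 23 nL compound.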

Assay [7] is described as follows: qHTS assay for small molecules that induce genotoxicity in human embryonic kidney cells expressing luciferase-tagged ATAD5 (AID 651632). Note: nearly all actives have a fitted effect of over 15% in size. Put shortly:
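Luminescent reporter readout, HEK293T ATAD5-luc line: 16 hr drug exposure (37C, 5% CO2) followed by Amplite, 30 min RT.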

A short description of assay [8]: qHTS assay for small molecule disruptors of the mitochondrial membrane potential - cell viability (AID 720634; calls by dose curve;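 note: human HepG2 liver cancer cells; series mostly up to about 83 µM; nearly all actives have a fitted effect of over 20% in size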). Put shortly: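 HepG2, 1 hr compound, 37 C. ATP luminescence via CellTiter-Glo, 30 min RT, same well as m-MPI.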
Assay [9] is described as follows: qHTS assay for small molecule disruptors of the mitochondrial membrane potential (AID 720635). Note: potency is the fitted concentration of half-maximal effect. Put shortly:
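Mitochondrial membrane potential tracked with Mito-MPS dye, red aggregates (ex 540/em 590 nm) against green monomers (ex 490/em 535 nm). Compound treatment 1 hr at 37C, dye 30 min in HepG2.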

Values without a mark were called inactive. Inconclusive results are not listed. The source made the active and inactive calls. Unless noted, calls come from the whole dose curve; as a rule, active = well fitted curve in the direction sought with a large enough effect in the repeat runs; inconclusive = weak or mixed curves; inactive = no such curve, though single readings can be large; an effect the other way counts as inactive or inconclusive.
% is set by controls: 0 for no effect and ±100 for the full control effect.

Turning to `CCN(CC)c1cccc(O)c1`, the Potency result in assay [1], in assay [2] and in assay [5] was “inactive” in each case. Also, the molecule was classed as inactive in assay [3], in assay [4] and in assay [6].
As for `O=C(CCS)OCC(COC(=O)CCS)(COC(=O)CCS)COC(=O)CCS`, the Potency result in assay [1], in [2] and in assay [5] was “inactive” in each case. In addition, the molecule was classed as inactive in [3], in [4] and in assay [6].
With `CC(C(=O)O)c1ccc(C(=O)c2cccs2)cc1` (stereo unspecified), the Potency entry in assay [7] and in [2] was “inactive” in each case. Moreover, the molecule was classed as inactive in assay [8]. Also, the fluorescence, relative to Rose Bengal in [3] was 0.487% [at 18.6 µM]. Also, the fluorescence, % of fluorescein control in assay [4] is -0.0382% [at 18.6 µM]. Besides, the fluorescence, % of triamterene in [5] is -0.243% [at 18.6 µM]. Moreover, the fluorescence, % of fluorescent control in assay [6] is 0.162% [at 18.6 µM].
As for `CCN(CC)C(=O)/C(C#N)=C/c1cc(O)c(O)c([N+](=O)[O-])c1`, the Potency result in assay [1] and in [5] was “inactive” each time. For the same molecule, in assay [2], the Potency is 26.6 µM (active). Also, the call in assay [3] and in [6] was inactive.
With `Oc1ccc2c(c1)Cc1ccccc1-2`, the Potency result in assay [2] and in [5] was “inactive” in each case. Besides, the Potency in assay [9] was 27.3 µM (active). In addition, the result in assay [3], in assay [4] and in assay [6] was inactive.
Take `COc1cc(C(C)=O)ccc1OCCCN1CCC(c2noc3cc(F)ccc23)CC1`: the Potency result in [1], in assay [2] and in [5] was “inactive” each time. The call in assay [8], in assay [3] and in assay [6] was inactive.
With `CN1C(CSCC(F)(F)F)Nc2cc(Cl)c(S(N)(=O)=O)cc2S1(=O)=O` (stereo unspecified), the Potency entry in assay [7], in assay [2], in assay [9] and in assay [5] was “inactive” in each case. The molecule was classed as inactive in assay [8], in assay [3], in assay [4] and in [6].
`CCCCCCCCCCCCCOS(=O)(=O)O`: the Potency in assay [1] is 68.6 µM (active). Further, the Potency result in assay [2] and in assay [5] was “inactive” each time. In addition, the molecule was classed as inactive in assay [3], in assay [4] and in [6].
As to `Cc1ccccc1S(N)(=O)=O`, the Potency entry in assay [1], in [2] and in assay [5] was “inactive” in each case. Also, the outcome in [8], in assay [3] and in assay [6] was inactive.
As to `C=CCOC(=O)COCCC(C)C`, the Potency result in assay [7], in assay [2] and in assay [5] was “inactive” each time. The call in [8], in [3], in [4] and in assay [6] was inactive.
With `CCCCCCCCCCCCCCCC(=O)OCC`, the Potency entry in assay [1], in [2] and in assay [5] was “inactive” in each case. The result in assay [8], in assay [3], in [4] and in [6] was inactive.
Regarding `CC(C)c1ccc(C(=O)N=C(N)N)cc1S(C)(=O)=O`, the Potency result in assay [7], in [2], in [9] and in [5] was “inactive” each time. For the same molecule, the result in assay [8], in [3], in assay [4] and in assay [6] was inactive.
For `Nc1ccc(F)cc1`, the Potency result in assay [1], in assay [2] and in [5] was “inactive” each time. Besides, the outcome in assay [3] and in assay [6] was inactive.
Consider `CCC(Cl)CC(Cl)C(Cl)C(Cl)C(Cl)C(C)Cl` (stereo unspecified), for which, in [2], the activity, negative = cytotoxicity is 13% [at 17.9 µM]. In assay [3], the fluorescence, relative to Rose Bengal was 0.266% [at 13.4 µM]. In addition, the fluorescence, % of fluorescein control in assay [4] was -0.0606% [at 13.4 µM]. Also, the fluorescence, % of triamterene in [5] was 0.1% [at 13.4 µM]. In assay [6], the fluorescence, % of fluorescent control was -0.173% [at 13.4 µM].
Consider `CNC1CCCN(c2c(F)cc3c(=O)c(C(=O)O)cn(C4CC4)c3c2OC)C1` (stereo unspecified), for which the Potency result in [7], in assay [2], in assay [9] and in assay [5] was “inactive” each time. The molecule was classed as inactive in assay [8], in assay [3], in assay [4] and in assay [6].
As to `CCCCCCCCCCCCCOC(=O)CCSCCC(=O)OCCCCCCCCCCCCC`, the Potency entry in [1] and in assay [2] was “inactive” each time. Moreover, in assay [8], the result was inactive. In addition, in assay [3], the fluorescence, relative to Rose Bengal is 0.06% [at 18.6 µM]. In [4], the fluorescence, % of fluorescein control was -0.0137% [at 18.6 µM]. Further, the fluorescence, % of triamterene in [5] was 0.0236% [at 18.6 µM]. Moreover, in assay [6], the fluorescence, % of fluorescent control is 0.358% [at 18.6 µM].
In the case of `Cc1ccc(Nc2c(F)cccc2Cl)c(CC(=O)O)c1`, the Potency entry in [1], in assay [2] and in assay [5] was “inactive” each time. Moreover, the outcome in [8], in assay [3] and in [6] was inactive.
Regarding `CC(CN(CCN(CC(C)OCCO)CC(C)OCCO)CC(C)OCCO)OCCO` (stereo unspecified), the Potency entry in assay [1] is “inactive”. In addition, the outcome in assay [8], in [3], in [4] and in [6] was inactive.
With `O=C1NC(=O)c2cccc3cccc1c23`, the Potency result in assay [1], in assay [2] and in [5] was “inactive” in each case. The outcome in assay [8], in assay [3], in [4] and in assay [6] was inactive. Also, the Potency in assay [9] is 10.9 µM (active).
For the molecule `O[C@@H](CNC[C@H](O)[C@H]1CCc2cc(F)ccc2O1)[C@@H]1CCc2cc(F)ccc2O1`, the Potency result in assay [7], in [2] and in assay [5] was “inactive” throughout. The result in [8], in [3], in assay [4] and in assay [6] was inactive.
In the case of `O=C1OC(=O)c2c(Br)c(Br)c(Br)c(Br)c21`, the Potency result in [2], in assay [9] and in [5] was “inactive” in each case. Moreover, the call in assay [3], in assay [4] and in assay [6] was inactive.
On to `CC(C)COC(=O)c1ccc(O)cc1`, for which the Potency entry in [7], in assay [2] and in assay [5] was “inactive” throughout. Besides, the Potency in assay [9] was 12.2 µM (active). Moreover, the outcome in [3], in [4] and in assay [6] was inactive.
In the case of `COC(=O)C1=C(C)NC(C)=C(C(=O)OC(C)(C)CN(C)CCC(c2ccccc2)c2ccccc2)C1c1cccc([N+](=O)[O-])c1` (stereo unspecified), the Potency in assay [9] was 5.96 µM (active). Besides, the call in assay [3], in assay [4] and in assay [6] was inactive. In assay [5], the Potency result was “inactive”.
Regarding `O=C(/C=C/c1ccc([N+](=O)[O-])cc1)c1ccccc1`, the Potency was 68.7 µM (active) in assay [1] and 30.7 µM (active) in [9]. In addition, the Potency result in [2] and in assay [5] was “inactive” each time. In addition, the molecule was called inactive in [8], in assay [3], in assay [4] and in assay [6].
Consider `CCN(Cc1cccc(S(=O)(=O)O)c1)c1ccc(C(=C2C=CC(=[N+](CC)Cc3cccc(S(=O)(=O)O)c3)C=C2)c2ccc(O)cc2S(=O)(=O)[O-])cc1`, for which the Potency entry in assay [7] and in assay [5] was “inactive” throughout. Also, in [2], the Potency is 33.1 µM (active). Also, the result in [3], in assay [4] and in [6] was inactive.
Take `COc1ccc2nc(S(=O)Cc3ncc(C)c(OC)c3C)[nH]c2c1` (stereo unspecified): the Potency result in [7], in assay [2] and in assay [9] was “inactive” throughout. Further, the molecule was called inactive in assay [8], in [3] and in assay [6].
As to `CC(C)(C)C(O)/C=C/c1ccc2c(c1)OCO2` (stereo unspecified), the Potency entry in [7], in assay [2] and in [5] was “inactive” throughout. Further, the call in assay [8], in assay [3], in assay [4] and in [6] was inactive.
Take `CN1CCCN(C(c2ccccc2)c2ccc(Cl)cc2)CC1` (stereo unspecified): the Potency result in [7], in assay [2] and in assay [5] was “inactive” in each case. Moreover, the molecule was classed as inactive in assay [8], in assay [3], in assay [4] and in [6].
